This is a sample that favours compounds with a hit; in the whole collection about 1.2% have one here.
MIN6 prolif: MIN6 beta-cell proliferation induction. MIN6 cells proliferation, ATPlite luminescence, 48 h; cells starved in 0.2% serum; 100% = growth in 10% serum. proliferation, % at 10 µM. 0.29% of 330,000 active;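 active = compounds whose signal lies at least 3.5 SD above the mean of all wells on their plate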
Platelet DG rel: modulates dense granule release in human platelets. human platelet-rich plasma, SFLLRN dense granule ATP release, luminescence. AID 1663. 0.22% of 300,000 active. inhibition, %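 (compounds screened at 7.5 µM in platelet-rich plasma)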;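 active = mean replicate score, as percent of positive control, at or above 50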
GRK2 inh: inhibitors of human GRK2 displacing RNA aptamer. P25098. bead flow cytometry, FAM-aptamer displacement from GRK2. inhibition of aptamer binding, % at 10 µM. 0.59% of 330,000 active. AID 488847;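 active = inhibition of aptamer binding above 40%, roughly 3 SD of noise, on plates passing a quality check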;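 also: median bead fluorescence of bound FAM aptamer so fluorescent compounds give negative values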
Target sequence (P25098 whole entry, looked up): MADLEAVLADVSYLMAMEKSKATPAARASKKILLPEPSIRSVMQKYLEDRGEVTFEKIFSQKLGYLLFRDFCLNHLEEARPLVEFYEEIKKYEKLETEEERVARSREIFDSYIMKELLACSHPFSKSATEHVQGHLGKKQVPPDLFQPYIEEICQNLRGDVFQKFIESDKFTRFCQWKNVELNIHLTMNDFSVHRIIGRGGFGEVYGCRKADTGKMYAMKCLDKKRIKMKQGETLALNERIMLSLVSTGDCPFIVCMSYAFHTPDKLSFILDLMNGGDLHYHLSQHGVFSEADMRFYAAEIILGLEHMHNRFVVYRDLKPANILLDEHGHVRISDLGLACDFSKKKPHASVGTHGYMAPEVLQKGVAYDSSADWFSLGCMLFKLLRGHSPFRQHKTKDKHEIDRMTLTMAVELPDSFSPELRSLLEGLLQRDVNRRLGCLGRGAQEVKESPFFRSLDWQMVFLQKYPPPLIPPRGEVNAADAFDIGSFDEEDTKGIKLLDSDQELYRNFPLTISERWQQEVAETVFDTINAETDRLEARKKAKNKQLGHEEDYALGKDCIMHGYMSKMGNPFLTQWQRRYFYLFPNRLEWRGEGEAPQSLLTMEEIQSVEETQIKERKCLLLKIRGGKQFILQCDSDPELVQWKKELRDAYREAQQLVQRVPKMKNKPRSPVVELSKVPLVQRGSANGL
NTR1 agonist: activates human neurotensin receptor 1; activation, % at 20 µM; AID 493036; 0.17% of 330,000 active; NTR1-U2OS beta-arrestin-GFP spot imaging, agonist mode; P30989;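 active = activation at or above 40% of the spot to cytoplasm intensity ratio, with at least 20 cells analyzed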
GRK2 CP1: human GRK2 inhibition confirmation, cherry pick 1; shares compounds with GRK2 inh; bead-bound GRK2, FAM-aptamer displacement, flow cytometry; aptamer displacement, % at 10 µM; 4% of 2,000 active;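 active = aptamer displacement above 40%, near three times the noise of non-fluorescent compounds, on plates passing quality checks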;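 also: negative values mostly reflect intrinsic compound fluorescence rather than true enhancement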
FAM quench CP1: quenches fluorescent RNA aptamer, GRK2 hit artifact. fluorescence response (% of DMSO), % at 10 µM. Carboxyfluorescein RNA aptamer on beads, flow cytometry quenching; active compounds read low. 2,000 tested, under 10 active. shares compounds with GRK2 inh;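 active = compounds that quench the bead-bound fluorescent RNA probe, cutting fluorescence to under half of the solvent control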;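 also: counterscreen run without GRK2 so only probe quenching by compound is measured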
NTR1 ag conf: NTR1 (human) agonism, confirmed; 38% of 480 active; activation, % at 20 µM; NTR1-U2OS beta-arrestin-GFP translocation imaging; shares compounds with NTR1 agonist;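 active = mean activation at 20 µM of at least 40%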
A number is an active result; i = inactive; nt = no result given.

SMILES | MIN6 prolif | Platelet DG rel | GRK2 inh | NTR1 agonist | NTR1 ag conf | others
Cc1cccc(N2C(=O)NC(=O)/C(=C\C=C\c3ccco3)C2=O)c1 | i | i | i | i | nt
CC(Cl)(Cl)/C(=N/P(=S)(N1CCOCC1)N1CCOCC1)N1CCOCC1 | i | i | i | i | nt
COC(=O)C1=C(c2c(C)noc2C)C[C@@H]2CC[C@H]1N2C(=O)NCCO | i | nt | 75 | i | nt | GRK2 CP1=i;FAM quench CP1=i
CCOC(=O)c1c(/N=C/c2c(O)n(-c3ccc(F)cc3)c(=S)[nH]c2=O)sc2c1CCCC2 | i | i | i | i | nt
Cc1c2cnn(CC(=O)N3CCC4(CC3)OCCO4)c(=O)c2c(C)n1Cc1ccccc1Cl | i | i | i | i | nt
COc1ccc(Oc2cc(NC(=O)c3nn(C)cc3[N+](=O)[O-])cc([N+](=O)[O-])c2)cc1 | i | i | i | 61 | 67
CC(C)(C)n1cccc1/C=C1\C(=O)NC(=O)N(c2ccccc2)C1=O | i | i | i | i | nt
O=C1NC(=O)N(Cc2ccc(F)cc2)C(=O)/C1=C/c1cccs1 | i | i | i | 53 | 45
CN1C(=O)C(=Cc2ccc(Sc3ccccc3)o2)C(=O)N(C)C1=O | i | i | i | i | nt
O=C1NC(=O)C(=Cc2cn(CCOc3ccc4c(c3)OCO4)c3ccccc23)C(=O)N1 | i | i | i | 54 | 63
CC(Cc1ccccc1)NC(=O)Cc1ccc([N+](=O)[O-])cc1 (stereo not drawn) | i | i | i | i | nt
C/C(=C\c1ccc(N(C)C)cc1)[N+](=O)[O-] | i | i | i | 53 | 73
O=C1CC(N2CCC(n3c(=O)[nH]c4ccccc43)CC2)C(=O)N1c1ccc(F)cc1 (stereo not drawn) | i | i | i | i | nt
O=C1NC(=O)C(=Cc2ccc(Sc3ccccc3)o2)C(=O)N1 | i | i | i | 49 | 90
COC(=O)C1=C(c2ccc3ccccc3c2)C[C@@H]2CC[C@H]1N2C(=O)NC1CC1 | i | nt | i | i | nt
CN(C)c1ccc(/C=C/[N+](=O)[O-])cc1 | i | i | i | i | nt
CC1CCC(C(C)C)C(OC(=O)Cn2c(COc3ccccc3)[n+](C)c3ccccc32)C1 (stereo not drawn) | i | i | i | 59 | 68
Cc1ccc(CN(Cc2ccccc2)C(=S)NCC(=O)N2CCC3(CC2)OCCO3)o1 | i | i | i | i | nt
CC(=NCCCn1ccnc1)c1c(O)n(C2CCCCC2)c(=O)[nH]c1=O | i | i | i | i | nt
Cc1ccc(C(=O)N[C@@H](C)CN2C3=NC[C@H](Cc4ccccc4)N3C[C@H]2Cc2ccc(O)cc2)cc1Br | i | i | i | 52 | i
Nc1ccc(Cl)cc1C(=O)c1ccccc1 | i | i | i | 100 | i
O=c1[nH]c2ccccc2n1C1CCN(CCCC(c2ccc(F)cc2)c2ccc(F)cc2)CC1 | i | i | i | 43 | i
Cc1cccc(N2C(=O)NC(=O)/C(=C\c3cccn3-c3ccc(Cl)cc3)C2=O)c1 | i | i | i | 48 | 82
CCN(CC)c1ccc(C=C2C(=O)NC(=S)NC2=O)cc1 | i | i | i | 71 | 95
COC(=O)c1ccc(NC(=O)CSc2nc3ccc(N4C(=O)C5C6C=CC(C6)C5C4=O)cc3s2)cc1 (stereo not drawn) | i | i | i | 63 | 56
SMILES | MIN6 prolif | Platelet DG rel | GRK2 inh | NTR1 agonist | NTR1 ag conf | others
Cc1cc(C)cc(N2C(=O)NC(=O)/C(=C/c3cccn3-c3ccc(Cl)cc3)C2=O)c1 | i | i | i | 44 | 61
COc1ccc([C@@H](O)[C@@H](N)c2ccccc2)cc1 | i | i | i | i | nt
NC(N)=N/N=C/c1ccc(N(c2ccccc2)c2ccccc2)cc1 | i | i | i | 64 | i
COc1ccc(CCNCc2sccc2C)cc1OC | i | i | i | i | nt
Cc1cc(/C=C2\C(=O)NC(=O)N(Cc3ccccc3Cl)C2=O)c(C)n1-c1ccc(C(=O)O)cc1 | i | i | 77 | i | nt | GRK2 CP1=i;FAM quench CP1=i
CN(C)N=O | i | nt | i | i | nt
CCOC(=O)c1c(/N=C/c2c(O)n(-c3ccccc3F)c(=S)[nH]c2=O)sc2c1CCCC2 | i | i | 54 | i | nt | GRK2 CP1=i;FAM quench CP1=i
CC(=NCc1ccco1)c1c(O)n(-c2ccc(C)cc2)c(=O)[nH]c1=O | i | i | i | i | nt
COc1ccc(CCNC(C)CCc2ccc(OC)cc2)cc1 (stereo not drawn) | i | i | i | i | nt
Cc1ccc(C(=O)N[C@@H](C)CN2C3=NC[C@@H](Cc4ccccc4)N3C[C@H]2Cc2ccc(O)cc2)cc1Br | i | i | i | i | nt
COc1ccc(NC(=O)c2cn(CCC#N)nc2-c2cccc([N+](=O)[O-])c2)cc1 | i | i | i | i | nt
